hgDAF12 agonist: activates the H. glycines DAF-12 receptor ligand-binding domain. activation, % at 6.8 µM. HEK293 GAL4-hgDAF12 UAS-luciferase reporter, agonist luminescence; normalized to butyrate control. 1.8% of 370,000 active;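 active = activation above a cutoff set at the mean of all screened compounds plus 3 SD, cut at about 10% in these data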;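 also: 0% = DMSO wells and 100% = sodium butyrate wells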
hcDAF12 agonist: activators of H. contortus DAF-12 nuclear receptor; 1.4% of 370,000 active; HEK293 hcDAF-12 lit1-tk-luc reporter, luminescence; 0% DMSO, 100% Δ7-dafachronic acid; activation, % at 6.8 µM;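 active = activation above the mean of all tested compounds plus 3 SD, cut at about 5.5% in these data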;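 also: 100% = response to 3 µM Δ7-dafachronic acid high control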
DAX1 inh-1: DAX1 (NR0B1) inhibition, primary screen. 1.1% of 370,000 active. AID 652010. inhibition, % at 6.8 µM. HEK293T StAR-luciferase reporter, SF-1/DAX-1 repression relief;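 active = inhibition above the mean over all tested compounds plus 3 SD, cut at about 3.6% in these data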;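 also: 0% = DAX-1 cells with DMSO and 100% = cells lacking DAX-1 with DMSO; higher inhibition means more luminescence from relief of DAX-1 repression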
ssDAF-12 act: S. stercoralis DAF-12 activation, primary screen; 1% of 370,000 active; activation, % at 6.8 µM; AID 652126; HEK293 ssDAF-12/GRIP1 lit1-tk-luc reporter, luminescence; % of 3 µM dafachronic acid response;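 active = activation above the mean over all tested compounds plus 3 SD, cut at about 0.9% in these data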;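 also: 0% = DMSO-only wells and 100% = 3 µM delta7-dafachronic acid wells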
DAX1 inh-2: inhibits human nuclear receptor DAX1; P51843; HEK293 Gal4-DAX1 luciferase reporter, luminescence; inhibition, % at 6.75 µM; 0.99% of 340,000 active;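 active = inhibition above the mean over all tested compounds plus 3 SD, cut at about 4.2% in these data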;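 also: 0% = DAX1-transfected cells with DMSO and 100% = empty-vector control cells with DMSO; inhibition shows as a rise in luminescence from relieved DAX1 repression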
Target sequence (P51843 207-470 limits assumed): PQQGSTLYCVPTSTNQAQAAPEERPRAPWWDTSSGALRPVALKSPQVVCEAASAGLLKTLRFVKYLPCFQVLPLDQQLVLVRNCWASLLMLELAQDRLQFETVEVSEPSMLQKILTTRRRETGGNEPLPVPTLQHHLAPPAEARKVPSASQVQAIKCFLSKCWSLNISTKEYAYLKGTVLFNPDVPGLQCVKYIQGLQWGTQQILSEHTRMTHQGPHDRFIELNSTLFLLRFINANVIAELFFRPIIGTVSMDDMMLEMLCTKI
GAA850 FXN act: frataxin GAA850 promoter activation; HEK293 lucGAA850 FXN promoter luciferase reporter, 24 h; percent of 10 µM SAHA response; activation, % at 6 µM; 0.56% of 360,000 active;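 active = activation above the average of all compounds screened plus 3 SD, cutoff fixed separately per campaign, cut at about 7.5% in these data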;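 also: 0% = DMSO wells and 100% = 10 µM SAHA wells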
The depositor's hits bear a star; · = no result given. Compounds with a hit are over-represented: about 4.5% of the library has one in this group of screens.

SMILES	hgDAF12 agonist	hcDAF12 agonist	DAX1 inh-1	ssDAF-12 act	DAX1 inh-2	GAA850 FXN act
CCN(C)C(=O)CN1C(=O)C2CCCCN2C(=O)c2ccccc21 (stereo not drawn)	-2.3	-0.8	0.1	-0.9	·	·
O=c1oc2ccc3ccccc3c2cc1-c1nnc(-c2cccs2)o1	10.9*	3.0	2.4	0.7	3.3	3.4
c1ccc(N2CCN(c3nc4cc5c(cc4s3)OCO5)CC2)cc1	6.3	0.3	0.4	-0.5	0.2	2.1
COc1ccccc1NS(=O)(=O)c1cccc(C(=O)NCC(c2ccco2)N2CCCCC2)c1 (stereo not drawn)	-2.3	-2.4	-0.7	-1.5	-2.1	-2.0
CCOc1ccc2nc(NC(=O)Cc3cccs3)sc2c1	·	·	·	·	-0.2	3.2
Nc1nc(COC(=O)c2ccco2)nc(Nc2ccccc2)n1	3.3	-0.9	1.6	-0.7	3.7	3.4
COc1cc(CNc2ccc3c(c2)CCC3)cc(OC)c1O	-0.2	-0.1	0.5	-1.4	0.5	-1.1
C=CCCC(=O)N1C[C@H]2CCN(C)[C@H]2C[C@H]1c1ccccc1Br	4.7	0.6	0.6	-0.5	·	·
Cc1ccc(/C=C/C(=O)Nc2nc3ccccc3[nH]2)cc1	8.6	5.8*	2.2	0.6	1.9	3.8
O=C(c1cccs1)c1coc2ccc(O)cc12	11.6*	2.2	1.0	-0.8	3.6	0.4
Cc1ccc(C(=O)CCC(=O)Nc2ccccc2F)cc1	3.0	1.2	0.5	1.0*	3.0	1.5
C=CCn1c(/N=C/c2ccc3c(c2)OCO3)nc2ccccc21	0.3	-0.1	0.0	1.2*	-0.4	0.7
Cc1ccc(-c2nn(-c3ccccc3)cc2C(N)=O)o1	3.4	2.2	0.9	-1.2	0.0	3.4
COc1ccc(CC(=O)Nc2ccc(/C(C)=N\NC(=O)c3ccc(Br)o3)cc2)cc1	12.2*	6.2*	2.9	0.0	1.4	6.0
CC(C)=CC(=O)Nc1nnc(-c2ccccc2C)s1	5.9	0.3	1.6	-0.8	5.2*	4.2
CCCCc1c(-c2ccccc2OC)ncn1Cc1ccc(C)cc1	-4.7	-2.2	-2.3	-2.1	·	·
C=CCN1[C@H](C)COc2cc(F)ccc2S1(=O)=O	2.4	-1.2	0.2	-0.6	·	·
COc1ccc([C@H]2OC(=O)C[C@H]2C(=O)N2CCN(c3ccccc3Cl)CC2)cc1OC	-1.4	-1.6	0.1	-1.1	·	·
CCOc1ccc(CCN2C(=O)C(=O)N([C@@H](CC(C)C)CN3CCC[C@H]3CN3C(=O)C(=O)NC[C@@H]3Cc3ccccc3)C[C@@H]2Cc2ccc(O)cc2)cc1	0.2	0.3	3.9*	-0.8	·	·
COC(=O)c1ccccc1NC(=O)C12CCC(C)(C(=O)O1)C2(C)C (stereo not drawn)	0.0	-1.6	-0.2	1.9*	-0.1	2.0
O=C(NCSc1ccncn1)c1ccccc1	1.8	-1.3	-0.2	-1.5	4.9*	0.2
O=S(=O)(Nc1ccccn1)c1ccc(Cl)cc1	0.5	-1.4	-0.1	-1.5	-0.3	-1.0
CCCCOCCCNC(=O)C[C@H]1C[C@@]2(C(=O)OC)C(=C[C@H](C(C)C)O[C@@H]2C2CC2)N(Cc2cccc3ccccc23)C1=O	1.3	-2.9	-0.3	-1.4	·	·
Cc1cc(NC(=O)CN2CCN(c3ccccc3O)CC2)no1	0.1	0.5	0.2	1.1*	-0.1	-0.9
O=C(Nc1ccccc1)c1ccc(Br)o1	2.9	-1.3	0.3	-1.3	0.9	3.9
SMILES	hgDAF12 agonist	hcDAF12 agonist	DAX1 inh-1	ssDAF-12 act	DAX1 inh-2	GAA850 FXN act
O=C(N[C@@H](Cc1cccnc1)C(=O)N1CCC[C@H]1C(=O)NCCc1ccccc1Cl)c1cccs1	-1.3	-1.8	0.3	-1.7	·	·
CC(=O)Nc1ccc(-c2ccc3nnc(C)n3n2)cc1	-2.9	1.0	-0.3	-1.7	5.1*	0.4
CC(=NNC(=S)N1CC2CCC(CC2)C1)c1cnccn1	1.9	-1.4	-0.8	-1.3	-4.7	3.7
CC(C)N1Cc2nnn(Cc3ccccc3)c2-c2cc(N3CCCC3)ccc2S1(=O)=O	0.6	-0.7	-0.1	-1.7	·	·
O[C@H](COc1cccc(Cl)c1)CN1CCC(C(O)(c2ccccc2)c2ccccc2)CC1	6.2	-2.9	-0.3	-1.0	·	·
C[C@@]12C(=O)N(c3cccc(F)c3)C(=O)N1[C@H](c1ccc(F)cc1)[C@@H]1C(=O)N(C3CCCCC3)C(=O)[C@@H]12	·	·	·	·	0.0	13.8*
COc1ccc(C#Cc2c(-c3ccsc3)oc3ccc(-c4cc(OC)c(OC)c(OC)c4)cc23)cc1	4.2	5.6*	-0.6	-0.7	0.4	0.7
CCOc1ccc(Nc2ccc(N3C(=O)CCC3=O)cc2[N+](=O)[O-])cc1	1.5	6.2*	-0.3	-1.3	1.5	0.4
O=S1(=O)c2ccc(N3CCSCC3)cc2Oc2ccccc2CN1Cc1cn(Cc2ccc(C(F)(F)F)cc2)nn1	-2.0	-1.7	-0.1	-1.6	·	·
CSc1ccc(/C=C/C(=O)c2c(O)cc(C)oc2=O)cc1	7.4	4.1	1.2	-0.2	6.6*	6.8
CN(C)CCCN=c1cc(-c2ccccc2)oc2ccc(Cl)cc12	9.9	5.2	4.4*	-0.3	6.3*	5.7
Cc1cc(OC(C)C(=O)NCC2CCC(C(=O)O)CC2)c2c(C)c(Cc3ccccc3)c(=O)oc2c1 (stereo not drawn)	-3.5	-1.1	0.8	-0.6	6.6*	0.7
O=C(COC(=O)c1ccc2c(c1)OCO2)Nc1ccccc1OC(F)F	2.1	0.1	-2.2	-0.8	-1.0	-0.3
COc1ccc(-c2nc3ccc(Br)cn3c2Cc2ccccc2)cc1OC	1.8	-0.1	0.4	-0.9	·	·
N#C/C(=C/c1ccc(-c2cc([N+](=O)[O-])ccc2Cl)o1)C(N)=O	-4.9	-2.0	-2.1	-1.8	9.3*	-1.0
CCCCNc1nccnc1-c1cccc(C=O)c1	1.9	0.3	-0.7	-1.4	·	0.4
CCCC1CCC(=NNC(=O)OC(C)(C)C)CC1 (stereo not drawn)	7.6	-0.3	1.5	-0.8	5.8*	4.3
O=C(NCc1ccc(F)c(F)c1)C1CCCN(c2nc3ccccc3o2)C1 (stereo not drawn)	7.7	-0.1	-0.9	-0.5	·	·
COc1ccc(-n2nc3ccc(N)cc3n2)cc1Cl	4.7	0.7	0.1	-1.3	-1.5	-4.5
COc1cc(OC)c(NC(=S)NCc2ccc(F)cc2)cc1Cl	-3.1	-2.2	-0.3	-1.9	4.3*	0.3
CCCCn1nnc(N(C(=O)c2cccs2)C(=O)c2cccs2)n1	5.6	0.0	0.2	-0.2	5.7*	3.1
Cc1ccc(-c2ccc(/C=N/O)o2)cc1[N+](=O)[O-]	12.6*	0.2	-0.1	-1.6	-1.8	2.8
NC(=O)c1cc2ccncc2c2ccccc12	11.3*	-3.0	-0.5	-2.0	-0.1	-9.4
CCCN(CCC)CC(O)Cn1cc(/C=C/C(=O)c2ccccc2)c2ccccc21 (stereo not drawn)	0.9	2.2	0.2	-1.4	1.6	-1.4

Screening results (PubChem)
